The results in this text go back to PubChem BioAssay AID1347418 (Sanford-Burnham Center for Chemical Genomics, 2020).

The whole screen tested about 1,300 compounds, of which about 750 (58%) were called active. The list shows a part of the results.

The target in the assay is Sulfhydryl oxidase 1 (Homo sapiens) (UniProt O00391). Kind of assay: QSOX1 enzyme inhibitors, primary screen, biochemical, ROS-Glo H2O2 luminescence, HTS (AID 1347418). The note with it: recombinant QSOX1, ROS-Glo H2O2 luminescence, at 12.5 µM, stronger effect = higher value; active = any value above zero unless noted.
Sequence of Sulfhydryl oxidase 1 (Homo sapiens) (O00391 whole entry, looked up): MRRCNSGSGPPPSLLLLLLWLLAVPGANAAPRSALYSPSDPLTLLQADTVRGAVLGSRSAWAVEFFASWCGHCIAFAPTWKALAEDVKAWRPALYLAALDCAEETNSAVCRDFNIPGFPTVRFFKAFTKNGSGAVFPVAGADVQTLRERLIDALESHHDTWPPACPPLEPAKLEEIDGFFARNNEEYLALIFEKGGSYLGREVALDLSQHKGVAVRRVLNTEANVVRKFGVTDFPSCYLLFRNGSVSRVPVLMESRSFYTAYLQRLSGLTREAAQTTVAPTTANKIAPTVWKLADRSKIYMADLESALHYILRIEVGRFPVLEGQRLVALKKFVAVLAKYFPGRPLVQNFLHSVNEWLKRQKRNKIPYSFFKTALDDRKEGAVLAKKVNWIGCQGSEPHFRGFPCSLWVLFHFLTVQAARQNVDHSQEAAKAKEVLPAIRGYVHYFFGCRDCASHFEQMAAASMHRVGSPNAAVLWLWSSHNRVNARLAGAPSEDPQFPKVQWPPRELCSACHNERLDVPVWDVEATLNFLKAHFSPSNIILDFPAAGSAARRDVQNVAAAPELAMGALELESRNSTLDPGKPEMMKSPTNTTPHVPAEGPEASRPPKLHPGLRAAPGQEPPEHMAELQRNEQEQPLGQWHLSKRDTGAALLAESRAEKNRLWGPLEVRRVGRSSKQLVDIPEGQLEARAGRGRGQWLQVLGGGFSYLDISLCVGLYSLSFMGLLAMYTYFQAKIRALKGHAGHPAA
The term inhibition denotes the drop in the measured response relative to a control, in per cent. On to `NC(=O)CI`, for which the inhibition is -1.4% (inactive).

For `COc1ccc(C(CN(C)C)C2(O)CCCCC2)cc1` (centres undefined), the inhibition was -1.3% (inactive).

Turning to `NC1CCc2cc(O)c(O)cc2C1` (centres undefined), the inhibition is 12.7% (active).

With `Clc1cnc(Oc2ccc(Oc3ncc(Cl)cc3Cl)cc2)c(Cl)c1`, the inhibition is -1.5% [setting not given] (inactive).

As to `COC(=O)C1=CCCN(C)C1`, the inhibition is 0.8% [setting not given] (active).

In the case of `Cc1cc([C@@H]2CCCN2C)on1`, the inhibition is 4.2% (active).

In the case of `CC(C)Oc1cccnc1N(C)C1CCN(Cc2ccccc2)CC1`, the inhibition was 8.9% (active).

For `NC1CC1c1ccccc1` (centres undefined), the inhibition is -0.7% (inactive).

Consider `CCNC(=O)[C@H]1O[C@@H](n2cnc3c(N)ncnc32)C(O)[C@H]1O` (some centres undefined), for which the inhibition is 3.3% (active).

Turning to `CN1CCC(c2c[nH]c3ccc(O)cc23)CC1`, the inhibition is 26.8% (active).

In the case of `O=C1C=CC(=O)C=C1`, the inhibition is -2.3% (inactive).

In the case of `N#CC(=Cc1ccc(O)c(O)c1)C(N)=S`, the inhibition is 26.9% (active).

For the compound `NC(=O)c1cc(N2CC2)c([N+](=O)[O-])cc1[N+](=O)[O-]`, the inhibition is -2.6% (inactive).

For `CCOC(=O)c1ncn2c1[C@@H]1CCCN1C(=O)c1cc(OC)ccc1-2`, the inhibition was 3.1% (active).

Consider `CN1CC[C@@]2(C)c3cc(O)ccc3N(C)C12` (some centres undefined), for which the inhibition was 15.2% (active).

As to `CC(=O)NCCc1c[nH]c2ccccc12`, the inhibition is 12.2% [setting not given] (active).

For `CO[C@H]1CC=C2CCN3CCC4=C(CC(=O)OC4)[C@]23C1`, the inhibition was 0.6% (active).

As for `NCCc1c[nH]c2ccc(O)cc12`, the inhibition was 23.8% (active).

In the case of `Cc1c2ccncc2c(C)c2c1[nH]c1ccccc12`, the inhibition is 29% [setting not given] (active).

Take `C=CCN1CC[C@]23c4c5ccc(O)c4O[C@@H]2/C(=N/N=C2\CC[C@@]4(O)C6Cc7ccc(O)c8c7[C@@]4(CCN6CC=C)[C@@H]2O8)CC[C@@]3(O)C1C5`: the inhibition is 1.8% (active).

In the case of `COc1ccc2c(c1)[C@@]13CCCC[C@H]1[C@@H](C2)NCC3`, the inhibition was 1.4% [setting not given] (active).

For `C=CCN1CC[C@]23c4c5ccc(O)c4O[C@H]2/C(=N/NC(=O)c2ccccc2)CC[C@@]3(O)[C@H]1C5`, the inhibition was -0.4% [setting not given] (inactive).

With `CCCN1CC[C@@H]2c3cc(O)ccc3CC[C@@H]21`, the inhibition was -5.9% (inactive).

Turning to `c1ccc2c(N3CCNCC3)cccc2c1`, the inhibition was 2.2% (active).

With `NCC(O)c1cc(O)c(O)cc1F` (centres undefined), the inhibition is 12.3% (active).

On to `CCCCc1ccc(C(=O)O)nc1`, for which the inhibition is -1.9% (inactive).

As to `CCCCC/C=C\C/C=C\C/C=C\C/C=C\CCCC(=O)NCC(=O)O`, the inhibition is 2.2% (active).

As for `CN1C[C@H](CNC(=O)OCc2ccccc2)C[C@@H]2c3cccc4c3c(cn4C)C[C@H]21`, the inhibition was 10.7% [setting not given] (active).

As to `CCC1(C2=NCCN2)Cc2ccccc2O1` (centres undefined), the inhibition was -2.6% (inactive).

Regarding `COc1ccc(OC)c(C(O)C(C)N)c1` (centres undefined), the inhibition is -1.4% [setting not given] (inactive).

Turning to `Oc1ccc2c3c1O[C@H]1c4[nH]c5c(c4C[C@@]4(O)[C@@H](C2)N(CC2CC2)CC[C@]314)C[C@@]1(O)[C@H]2Cc3ccc(O)c4c3[C@@]1(CCN2CC1CC1)[C@H]5O4`, the inhibition is 0.3% (active).

As for `NCCc1c[nH]c2ccc(C(N)=O)cc12`, the inhibition was 0.5% (active).

Take `NNC(=O)c1ccc(O)cc1`: the inhibition was -1% (inactive).

As to `Nc1ccc(CCN2CCN(c3cccc(C(F)(F)F)c3)CC2)cc1`, the inhibition is 2.2% (active).

Consider `CNCCc1c[nH]c2ccc(O)cc12`, for which the inhibition is 9.6% [setting not given] (active).

In the case of `C[C@H](N)Cc1cccc(C(F)(F)F)c1`, the inhibition was 1.6% [setting not given] (active).

Take `Cc1ncc(CNC(=O)N(CCCl)N=O)c(N)n1`: the inhibition was -0.8% (inactive).

`c1ccc(CCCN2CCN(CCOC(c3ccccc3)c3ccccc3)CC2)cc1`: the inhibition was 7% (active).

Take `CC1=NN=C(c2ccc(N)cc2)c2cc3c(cc2C1)OCO3`: the inhibition is 10.6% (active).
